Assay outcomes from PubChem.
Sampled rows, rich in hits. Any-hit rate of the full collection: about 7.9%.
PLAP activator – PLAP enzyme activators, biochemical, luminescence, HTS; Alkaline phosphatase, placental type (Homo sapiens), P05187; purified PLAP enzyme, luminescent substrate read-out; stronger effect = higher value; activation fold at 20 µM; hit rate 1.2% among 96,000; AID 696, 2007; in the data active = activation fold above about 2
Cav3 T inh – Cav3.2 calcium influx blockers – cell-based, Fluo-4 calcium fluorescence, FDSS, MLSMR library, primary screen; hit rate 4% among 100,000; B-score at 10 µM; Cav3.2-expressing cells; stronger effect = lower value; Voltage-dependent T-type calcium channel subunit alpha-1H (Homo sapiens), O95180; AID 449739, 2010;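 active = single-dose well whose peak fluorescence ratio is a statistical outlier from its plate by either plate-standardised score or position-corrected B-score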
M1 antagonist – antagonists of rat M1 muscarinic receptor | Muscarinic acetylcholine receptor M1 (Rattus norvegicus), P08482 | CHO-M1 cells, Fluo-4 calcium, ACh EC80 antagonist mode; stronger effect = lower value | B-score at 10 µM | hit rate 3.4% among 64,000 | AID 628, 2007;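 active = calcium fluorescence response, raw or row-and-column corrected B-score, differing from the plate sample mean either way at a set confidence level, mostly lower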
M1 agonist – M1 muscarinic receptor agonists, primary screen, CHO-M1 cells, Fluo-4 calcium, agonist mode; Fluo-4 calcium fluorescence; stronger effect = higher value; B-score at 10 µM; hit rate 3% among 64,000; AID 626, 2007;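 active = fluorescence rise, raw or as B-score row- and column-corrected plate score, outside the 99.7% band of its plate's samples, either direction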
HER2 expr 66K – inhibitors of Her2 protein expression, primary screen, SKBR-3 cells, AlphaScreen, 66K library; Receptor tyrosine-protein kinase erbB-2 (Homo sapiens), P04626; SKBR-3 HER2 protein level, 18-24 h; stronger effect = lower value; HER2 level % of control, % at 10 µM; hit rate 0.69% among 65,000; AID 645, 2007;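 active = HER2 level under 5% of the carrier-only control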;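 note: 100% = DMSO carrier and 0% = 500 nM PU-H71 HSP90 inhibitor; lower value means stronger loss of Her2 protein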
* = called active by the depositor; · = no result shown.

SMILES | PLAP activator | Cav3 T inh | M1 antagonist | M1 agonist | HER2 expr 66K
COC(=O)C(CC(=O)c1ccc(Cl)cc1)c1ccc(C(C)C)cc1 (stereo not given) | 0.8 | · | · | · | ·
N#CC(C#N)=c1ccc2c(c1)NC1(CCCCC1)N=2 | 0.8 | 0.86 | 0.085 | 2.1 | -26*
O=C(CSc1nc2ccccc2[nH]1)Nc1ccc2c(c1)OCCO2 | 1.5 | -3.9* | 0.59 | -0.091 | 76
CCc1ccccc1NC(=O)CSc1nnc([C@@H]2CCCN2C(=O)OC(C)(C)C)o1 | 2.1* | 0.043 | -0.012 | 0.59 | 102
CN(Cc1ccccc1)c1nc2c(c(=O)[nH]c(=O)n2C)n1CCOc1ccccc1 | 1.4 | -4.8* | -0.006 | 0.89 | 253
COc1ccc(NC(=O)CCc2nc(-c3ccc(C)cc3)no2)cc1Cl | 0.9 | -0.77 | -0.034 | 0.19 | 101
Nc1nonc1C(=O)NCCNCc1cc(Br)ccc1OCc1ccccc1F | 1.4 | -6.9* | -0.99 | 2.8* | 93
O=C(NCc1nc2ccccc2[nH]1)C1=C[C@@H](c2ccc(C(F)(F)F)cc2)C[C@@H](OCc2ccc(CO)cc2)O1 | · | -2.5 | · | · | ·
COc1cc(OC)c(Cl)cc1N | 0.8 | 0.55 | 0.8 | 0.28 | 102
COc1ccccc1NC(=O)N(Cc1ccco1)Cc1cc2c(C)ccc(C)c2[nH]c1=O | · | -6* | -1.6 | 1.5 | 46
C=CCOC(=O)C1=C[C@H](c2ccc3c(c2)OCO3)C[C@H](OCCCCO)O1 | · | -0.17 | · | · | ·
Cc1cc(NC(=O)CSc2nc(CCC3CCCC3)nc3ccccc23)no1 | 1 | -8.7* | -0.64 | -0.13 | 92
CCCCn1nnnc1SCC(=O)NNC(=O)C1CCCCC1 | 1.7 | -0.63 | · | · | ·
N#C/C(=C\c1ccc(-c2ccccc2)o1)C(=O)Nn1cnnc1 | 1 | 0.5 | · | · | ·
O=C(c1ccc(Cl)cc1)N1CCC(O)(CSc2ccc(Cl)cc2)CC1 | 1.4 | -6.5* | · | · | ·
Cc1csc(NC(=O)Cc2c[nH]c3ccccc23)n1 | 0.9 | -4.1* | · | · | ·
Cc1ccc(C)c(S(=O)(=O)NCC(=O)Nc2sc3c(c2C(N)=O)CCC(C)C3)c1 (stereo not given) | 0.9 | -0.048 | · | · | ·
CCO[C@@H]1OC(C(N)=O)=C[C@H](C2CC2)[C@H]1CCCO | · | 0.55 | · | · | ·
COc1ccc(-c2nc(=S)[nH][nH]2)cc1 | 2* | 0.65 | 0.13 | 0.19 | 77
O=C(Nc1ccc(Cl)cc1)Nc1ccc2c(c1)N1CCN=C1S2 | 1.6 | -1.2 | -0.052 | -0.27 | -8.2*
C=CCn1c(SCc2c(C)noc2C)nc2sc3c(c2c1=O)CCCC3 | 1 | -3.8* | · | · | ·
CCOC(=O)CSc1nnc(-c2ccc(NS(=O)(=O)c3ccc(C)cc3)cc2)o1 | 1 | 1.1 | 0.26 | -0.95 | -1.4*
COc1ccccc1Cn1c(-c2ccccc2OC)nc2ccccc21 | 0.9 | -6.4* | · | · | ·
Cc1cc(C)nc(/N=C/c2c(O)n(C)c(=O)n(C)c2=O)n1 | 0.9 | · | 1.2 | 0.11 | 91
COc1cc(OC)c(NC(=O)CS(=O)(=O)Cc2nc(-c3ccc(C)cc3)oc2C)cc1Cl | 1.2 | -4.9* | 1.4 | 0.71 | 92
SMILES | PLAP activator | Cav3 T inh | M1 antagonist | M1 agonist | HER2 expr 66K
O=C(Nc1cccc(Cl)c1)N1CCN(c2ncccn2)CC1 | 0.8 | -2.8 | 0.55 | 0.14 | 85
CCN1CC=C2C(C1)C(c1ccc(Cl)s1)C(C#N)=C(N)C2(C#N)C#N (stereo not given) | 1.2 | · | 0.51 | 261* | 94
CCOC(=O)c1nnn(-c2nc(N3CCCC3)nc(N3CCCC3)n2)c1-c1ccccc1 | 1.1 | · | -0.027 | -0.21 | 110
COC(=O)c1ccccc1NC(=O)c1cccc(NC(=O)c2ccc(Br)o2)c1C | 0.9 | -5* | -0.73 | -0.048 | 56
COc1ccc(OC)c(Nc2cc(-c3ccccc3)nc(N)n2)c1 | 1.5 | -4.5* | 0.21 | -0.028 | 56
CC1CCN(CCCn2c(=S)[nH]c3ccc(N4CCOCC4)cc3c2=O)CC1 | 1.3 | -4.7* | -0.39 | -0.092 | 110
C[C@H](NC(=O)c1nc[nH]c1C(=O)N[C@@H](CCCCNC(=O)OC(C)(C)C)C(=O)OC(C)(C)C)c1ccccc1 | · | -2.2 | · | · | ·
CCOC(=O)N1CCN(C(=O)c2oc3ccc(S(=O)(=O)N4CC(C)CC(C)C4)cc3c2C)CC1 (stereo not given) | 1.3 | -2.3 | -0.99 | -0.61 | 105
O=C(O)c1ccc(N2C(=O)C3ON(c4ccccc4)C(c4ccccc4F)C3C2=O)cc1 (stereo not given) | 1 | · | 0.22 | -0.32 | 75
Cn1c(-c2c(N)n(CCCc3ccccc3)c3nc4ccccc4nc23)nc2ccccc21 | 1.5 | -1.7 | · | · | ·
COC(=O)CNC(c1ccccc1)c1cc(C)ccc1NC(=O)CNC(=O)OCc1ccccc1 (stereo not given) | 1.9 | -7.2* | · | · | ·
Cc1ccc(CSCCNC(=O)/C=C/c2ccccc2Cl)cc1 | 1 | -1.5 | · | · | ·
Cc1cccc(OCc2nnc(SCC(=O)N(C(C)C)C(C)C)n2Cc2ccco2)c1C | 1.6 | -6.6* | 0.52 | 0.086 | 71
CCOc1ccc(C2CC(c3cccc(OC)c3OC)n3nnnc3N2)cc1Cl (stereo not given) | 1.6 | -4.1* | 0.92 | -0.69 | 98
CCc1[nH]nc2c1C(c1ccc(Br)s1)C(C#N)=C(N)O2 (stereo not given) | 1 | -0.34 | 2.5* | -0.24 | 142
Cc1cccc(COCC(Cc2ccccc2)N2CCN(C(=O)c3cccc(C)c3)CCC2=O)c1 (stereo not given) | · | -1.2 | · | · | ·
Cc1ccc(-n2c(Cn3nc(C(F)(F)F)cc3C)n[nH]c2=S)cc1 | 0.8 | 0.59 | · | · | ·
CC(=O)c1cccc(NC(=O)Cc2ccc3c(c2)CCCC3)c1 | 0.9 | -0.84 | · | · | ·
CCN=C1SC(C(=O)Nc2cccc(C)c2)CC(=O)N1CC (stereo not given) | 1 | -0.69 | · | · | ·
CCCCCCc1cc2cc(S(=O)(=O)c3ccc(Cl)cc3)c(=O)oc2cc1O | · | -0.21 | · | · | ·
CCN(c1ccccc1)S(=O)(=O)c1ccc(NCC2COc3ccccc3O2)nc1 (stereo not given) | 0.9 | -4.8* | -0.96 | 0.19 | 76
Cc1ccc(S(=O)(=O)N2CCN(C(=O)N3CCOCC3)C2C(C)C)cc1 (stereo not given) | 0.9 | -0.42 | -0.71 | -0.098 | 106
CCC(=O)OC1=C2C(=Nc3c(c(=O)n(C)c(=O)n3C)C2c2ccccc2)c2ccccc21 (stereo not given) | · | · | -0.39 | -0.19 | 131
O=C(CSc1nc2ccccc2[nH]1)Nc1cc(C(F)(F)F)ccc1N1CCOCC1 | 1.3 | -6.9* | 0.22 | 0 | 83
O=C(Nc1ccccc1Oc1ccccc1)c1cccc([N+](=O)[O-])c1 | 0.8 | -3.9 | · | · | ·
SMILES | PLAP activator | Cav3 T inh | M1 antagonist | M1 agonist | HER2 expr 66K
COc1cc(NC(=O)c2ccc(COCC(F)(F)F)cc2)cc(OC)c1OC | 1 | 1.3 | · | · | ·
O=C(CCN1CCc2ccccc2C1)Nc1ccc(F)cc1 | 0.9 | -0.39 | -1.1 | -0.71 | 118
C#CCn1c(S(=O)(=O)Cc2ccc(C)cc2)nc(-c2ccccc2)c1-c1ccccc1 | 1 | -7.8* | · | · | ·
CCOc1cccc(N(C(=O)Cc2cccs2)C(C(=O)NC2CCCCC2)c2cccn2C)c1 (stereo not given) | · | -4.1* | · | · | ·
O=C1CC(c2ccccc2)n2nc(NS(=O)(=O)c3ccccc3)nc2N1 (stereo not given) | 2* | -1.1 | 0.022 | -0.18 | 74
CCCCCn1nc(-c2ccccc2)c2nc3ccccc3nc21 | 1.1 | -7.3* | · | · | ·
O=C(CN1CCCc2ccccc21)NC(=O)NCc1ccco1 | 1.1 | -1.5 | -0.032 | 0.033 | 101
FC(F)(F)C(Oc1nc(Nc2ccc(Cl)cc2)nc(N2CCOCC2)n1)C(F)(F)F | · | 1.1 | · | · | ·
Cc1nnc(SCC(=O)NCC2CCCCC2)n(N)c1=O | 1 | 0.21 | · | · | ·
